Source: PubChem BioAssay (NCI)
About 79,000 compounds went through this panel and 15% of them were active in at least one assay; those are over-represented in the sample as a whole. Activity calls are given as the source filed them. Cut-off read from the data, not from the text of the source: active = growth inhibition above about 70%; inactive = the rest.

Key:
[1] = NCI Yeast Anticancer Drug Screen. Data for the rad52 strain (AID 147);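 note: 0% = growth of vehicle-treated control cultures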; settings: S. cerevisiae rad52 mutant growth inhibition, stronger effect = higher value
Summary of the method: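 Here a repair-compromised yeast strain receives each compound; its growth is then quantified and normalised to vehicle-only controls.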

[2] = NCI Yeast Anticancer Drug Screen. Data for the wt1 strain (AID 149);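 note: 0% = growth of vehicle-treated wt1 cultures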; settings: S. cerevisiae wt1 strain (SPY 50644) growth inhibition, stronger effect = higher value
Summary of the method: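 Vehicle-normalised growth inhibition; strain wt1; compound exposure.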

[3] = NCI Yeast Anticancer Drug Screen. Data for the rad50EPP+ strain (AID 151);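 note: 0% = growth of vehicle-treated control cultures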; settings: S. cerevisiae rad50 mutant strain, stronger effect = higher value
Summary of the method: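 Read-out is yeast growth inhibition relative to vehicle; cells used were the rad50EPP+ strain.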

[4] = NCI Yeast Anticancer Drug Screen. Data for the rad50 strain (AID 155);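 note: 0% = growth of vehicle-only cultures of the same strain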; settings: S. cerevisiae rad50 strain growth inhibition, stronger effect = higher value
Summary of the method: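 A DNA repair-deficient yeast mutant serves as the test organism; compound-induced growth inhibition is calculated against vehicle-treated cells.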

[5] = NCI Yeast Anticancer Drug Screen. Data for the mec2-1 strain (AID 157); settings: S. cerevisiae mec2-1 strain, stronger effect = higher value
Summary of the method: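 Using mec2-1 yeast: add compound, measure growth, express inhibition versus vehicle-treated cultures.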

[6] = NCI Yeast Anticancer Drug Screen. Data for the rad14 strain (AID 159);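 note: 0% = growth of vehicle-treated control cultures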; settings: S. cerevisiae rad14 strain growth inhibition, stronger effect = higher value
Summary of the method: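 Vehicle-treated cultures served as the baseline for growth inhibition of a DNA repair-mutant yeast strain exposed to each compound.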

[7] = NCI Yeast Anticancer Drug Screen. Data for the sgs1 mgt1 strain (AID 161);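 note: 0% = growth of cultures given vehicle only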; settings: S. cerevisiae sgs1 mgt1 strain, stronger effect = higher value
Summary of the method: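 This yeast growth screen uses a strain with defined DNA-repair lesions; compound-treated growth is compared with vehicle-treated growth.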

[8] = NCI Yeast Anticancer Drug Screen. Data for the CLN2oe strain (AID 163);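 note: 0% = growth of vehicle-only control cultures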; settings: S. cerevisiae CLN2oe strain, stronger effect = higher value
Summary of the method: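 Whole-cell yeast growth assay. A strain engineered for altered cell-cycle control received compound, and inhibition relative to vehicle-treated cultures was recorded.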

[9] = NCI Yeast Anticancer Drug Screen. Data for the cln2 rad14 strain (AID 165);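 note: 0% = growth equal to vehicle treated cultures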; settings: S. cerevisiae cln2 rad14 strain, stronger effect = higher value
Summary of the method: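 Yeast strain cln2 rad14, bearing defects in cell cycle control and DNA repair, serves as the test system; values reflect growth inhibition compared with vehicle.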

[10] = NCI Yeast Anticancer Drug Screen. Data for the bub3 strain (AID 167); settings: S. cerevisiae bub3 mutant strain, stronger effect = higher value
Summary of the method: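 Inhibition values come from growth of compound-treated mutant yeast normalised to vehicle-treated controls.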

[11] = NCI Yeast Anticancer Drug Screen. Data for the wt2 strain (AID 169);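 note: 0% = growth of vehicle-treated yeast cultures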; settings: S. cerevisiae wt2 strain growth inhibition, stronger effect = higher value
Summary of the method: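 Treated yeast vs. vehicle-treated yeast: growth inhibition determined.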

[12] = NCI Yeast Anticancer Drug Screen. Data for the mlh1 strain (AID 171);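 note: 0% = growth of vehicle-treated control cultures of the same strain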; settings: S. cerevisiae mlh1 strain growth inhibition, stronger effect = higher value
Summary of the method: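 A yeast strain with a defined genetic lesion serves as the test organism. Cultures receive compound or vehicle, and growth is measured.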

[13] = NCI Yeast Anticancer Drug Screen. Data for the sgs1 strain (AID 173);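 note: 0% = growth of vehicle-only control cultures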; settings: S. cerevisiae sgs1 mutant, stronger effect = higher value
Summary of the method: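 A genetically defined yeast mutant is incubated with the test compound, and its growth is compared to that of the same strain given vehicle.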

[14] = NCI Yeast Anticancer Drug Screen. Data for the mlh1 rad18 strain (AID 175); settings: S. cerevisiae mlh1 rad18 strain growth inhibition, stronger effect = higher value
Summary of the method: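 Steps: expose repair-defective yeast to compound; measure growth; express inhibition against vehicle-treated controls.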

[15] = NCI Yeast Anticancer Drug Screen. Data for the rad18 strain (AID 177); settings: S. cerevisiae rad18 mutant growth inhibition, stronger effect = higher value
Summary of the method: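 Measured value is growth inhibition of a yeast strain bearing a DNA repair alteration, referenced to vehicle-treated cells.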

[16] = at 5.0 µM (retest, dose inferred, filed as 0.5)
[17] = at 50.0 µM (retest, dose inferred, filed as 5.0)

Measured: growth inhibition

COc1ccccc1NC(=O)c1ccc(Cl)cc1
inactive: [1]; at 1.2 µM 0% | [1]; at 3.7 µM 3% | [1]; at 11.0 µM 4% | [1]; at 33.0 µM 5% | [1]; at 100.0 µM 1% | [2]; at 1.2 µM -1% | [2]; at 3.7 µM 1% | [2]; at 11.0 µM 1% | [2]; at 33.0 µM 0% | [2]; at 100.0 µM -1% | [3]; at 1.2 µM 7% | [3]; at 3.7 µM 9% | [3]; at 11.0 µM 22% | [3]; at 33.0 µM 40% | [3]; at 100.0 µM 40% | [4]; at 1.2 µM 3% | [4]; at 3.7 µM 5% | [4]; [16] -13% | [4]; at 11.0 µM 8% | [4]; at 33.0 µM 6% | [4]; [17] 12% | [4]; at 50.0 µM 17.6% | [4]; at 100.0 µM 8% | [5]; at 1.2 µM -5% | [5]; at 3.7 µM -5% | [5]; [16] -6% | [5]; at 11.0 µM -7% | [5]; at 33.0 µM -6% | [5]; [17] -14% | [5]; at 50.0 µM 11.1% | [5]; at 100.0 µM -4% | [6]; at 1.2 µM 0% | [6]; at 3.7 µM -1% | [6]; at 11.0 µM 0% | [6]; at 33.0 µM 1% | [6]; at 100.0 µM 0% | [7]; [16] 3% | [7]; [17] 7% | [7]; at 50.0 µM 20.8% | [8]; at 1.2 µM -2% | [8]; at 3.7 µM 0% | [8]; at 11.0 µM -6% | [8]; at 33.0 µM -7% | [8]; at 100.0 µM -4% | [9]; [16] 23% | [9]; at 50.0 µM 16.9% | [10]; at 1.2 µM -5% | [10]; at 3.7 µM -5% | [10]; [16] -8% | [10]; at 11.0 µM -3% | [10]; at 33.0 µM 5% | [10]; [17] -10% | [10]; at 50.0 µM 23.9% | [10]; at 100.0 µM 7% | [11]; at 1.2 µM -1% | [11]; at 3.7 µM -2% | [11]; at 11.0 µM -2% | [11]; at 33.0 µM -3% | [11]; at 100.0 µM -2% | [12]; at 1.2 µM 0% | [12]; at 3.7 µM 1% | [12]; at 11.0 µM 4% | [12]; at 33.0 µM 3% | [12]; at 100.0 µM 3% | [13]; at 1.2 µM 0% | [13]; at 3.7 µM 1% | [13]; at 11.0 µM 2% | [13]; at 33.0 µM 3% | [13]; at 100.0 µM 2% | [14]; [16] -6% | [14]; [17] 11% | [14]; at 50.0 µM 0.15% | [15]; at 1.2 µM 3% | [15]; at 3.7 µM 3% | [15]; at 11.0 µM 1% | [15]; at 33.0 µM 3% | [15]; at 100.0 µM 2%
active: [9]; [17] 75%

COc1ccc(-c2cc(-c3cc(C)cc(Cl)c3O)nc3[nH]c(=S)[nH]c(=S)c23)cc1
inactive: [1]; at 1.2 µM 1% | [1]; at 3.7 µM 4% | [1]; at 11.0 µM 6% | [1]; at 33.0 µM 15% | [2]; at 1.2 µM 0% | [2]; at 3.7 µM -1% | [2]; at 11.0 µM 0% | [2]; at 33.0 µM 1% | [2]; at 100.0 µM 35% | [3]; at 1.2 µM 3% | [3]; at 3.7 µM -5% | [3]; at 11.0 µM -14% | [3]; at 33.0 µM -15% | [3]; at 100.0 µM -15% | [4]; at 1.2 µM 3% | [4]; at 3.7 µM 5% | [4]; [16] -32% | [4]; at 11.0 µM 6% | [4]; at 33.0 µM 11% | [4]; at 100.0 µM 57% | [5]; at 1.2 µM 0% | [5]; at 3.7 µM 0% | [5]; [16] 2% | [5]; at 11.0 µM -2% | [5]; at 33.0 µM 2% | [5]; [17] 62% | [5]; at 100.0 µM 57% | [6]; at 1.2 µM 1% | [6]; at 3.7 µM 4% | [6]; at 11.0 µM 9% | [6]; at 33.0 µM 17% | [7]; [16] -13% | [7]; [17] 68% | [8]; at 1.2 µM -2% | [8]; at 3.7 µM -2% | [8]; at 11.0 µM -3% | [8]; at 33.0 µM -5% | [9]; [16] 44% | [9]; at 50.0 µM 65.5% | [10]; at 1.2 µM 2% | [10]; at 3.7 µM 4% | [10]; [16] -20% | [10]; at 11.0 µM 0% | [10]; at 33.0 µM 1% | [10]; [17] 63% | [10]; at 100.0 µM 58% | [11]; at 1.2 µM 0% | [11]; at 3.7 µM -4% | [11]; at 11.0 µM -4% | [11]; at 33.0 µM 6% | [12]; at 1.2 µM -1% | [12]; at 3.7 µM -2% | [12]; at 11.0 µM 0% | [12]; at 33.0 µM 10% | [13]; at 1.2 µM 1% | [13]; at 3.7 µM -2% | [13]; at 11.0 µM -1% | [13]; at 33.0 µM 16% | [14]; [16] -31% | [15]; at 1.2 µM 0% | [15]; at 3.7 µM -2% | [15]; at 11.0 µM -16% | [15]; at 33.0 µM 8% | [15]; at 100.0 µM 61%
active: [1]; at 100.0 µM 72% | [4]; [17] 96% | [4]; at 50.0 µM 75.1% | [5]; at 50.0 µM 82.6% | [6]; at 100.0 µM 89% | [7]; at 50.0 µM 84.8% | [8]; at 100.0 µM 87% | [9]; [17] 76% | [10]; at 50.0 µM 70.5% | [11]; at 100.0 µM 87% | [12]; at 100.0 µM 87% | [13]; at 100.0 µM 93% | [14]; [17] 86% | [14]; at 50.0 µM 87.1%
